Measured values: article PMC4336329 (PLoS ONE, 2015)
Screen size: about 310,000 compounds; about 14,000 (4.5%) showed an effect of 50% or more. Effects have a minus sign here. Shown is part of a subset that was picked to be rich in strong results.

target: human ether-à-go-go-related gene (hERG) potassium channel (human, UniProt Q12809); experiment: primary screen, population patch clamp on CHO cells stably expressing hERG; higher = less effect of the substance
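Note: peak tail current of the secondary pulse compared with the same well before compound.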

human ether-à-go-go-related gene (hERG) potassium channel, sequence (Q12809 whole entry, looked up): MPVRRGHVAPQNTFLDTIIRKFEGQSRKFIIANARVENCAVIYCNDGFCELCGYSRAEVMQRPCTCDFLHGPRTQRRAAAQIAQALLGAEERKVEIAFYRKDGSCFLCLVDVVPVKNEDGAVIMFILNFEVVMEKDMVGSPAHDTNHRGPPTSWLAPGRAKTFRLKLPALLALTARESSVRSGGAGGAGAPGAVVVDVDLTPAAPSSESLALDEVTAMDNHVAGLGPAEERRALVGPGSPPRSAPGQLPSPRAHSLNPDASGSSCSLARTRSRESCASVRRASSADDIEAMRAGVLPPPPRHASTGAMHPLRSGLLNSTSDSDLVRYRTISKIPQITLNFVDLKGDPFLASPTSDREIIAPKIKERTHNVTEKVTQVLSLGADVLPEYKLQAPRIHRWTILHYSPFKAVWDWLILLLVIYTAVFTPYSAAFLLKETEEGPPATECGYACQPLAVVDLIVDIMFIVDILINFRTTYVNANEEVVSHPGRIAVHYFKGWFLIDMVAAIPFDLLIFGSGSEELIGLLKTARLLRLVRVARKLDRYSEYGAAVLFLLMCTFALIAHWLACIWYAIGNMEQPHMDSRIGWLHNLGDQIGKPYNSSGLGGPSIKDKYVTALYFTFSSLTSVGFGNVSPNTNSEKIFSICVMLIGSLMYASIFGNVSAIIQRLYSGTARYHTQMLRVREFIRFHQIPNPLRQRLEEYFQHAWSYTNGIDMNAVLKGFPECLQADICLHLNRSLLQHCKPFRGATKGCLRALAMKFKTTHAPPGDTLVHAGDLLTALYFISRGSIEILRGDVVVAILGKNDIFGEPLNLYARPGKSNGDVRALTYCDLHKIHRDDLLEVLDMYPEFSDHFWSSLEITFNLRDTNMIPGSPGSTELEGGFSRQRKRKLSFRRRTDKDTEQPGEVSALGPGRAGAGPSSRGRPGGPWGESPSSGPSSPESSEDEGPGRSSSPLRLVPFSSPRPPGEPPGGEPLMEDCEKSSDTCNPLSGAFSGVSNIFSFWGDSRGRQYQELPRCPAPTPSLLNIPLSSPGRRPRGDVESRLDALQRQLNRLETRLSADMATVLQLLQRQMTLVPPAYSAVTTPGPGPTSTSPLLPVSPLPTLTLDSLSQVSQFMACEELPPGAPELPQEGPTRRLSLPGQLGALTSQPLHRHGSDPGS

SMILES | hERG current change (%, negative = inhibition) at 10uM [%]
CC(C)(C)c1ccc(OCC(O)CN2CCCC2)cc1.Cl (stereo not drawn) | -35.7
CCOc1ccccc1CN1CCCC(C(=O)c2cc(F)ccc2F)C1 (stereo not drawn) | -50.8
Br.CC(C)(C)C(=O)Cn1c(=N)n(Cc2ccccc2Cl)c2ccccc21 | -49.2
Cc1ccc2[nH]c(=O)c(-c3nc4ccccn4c3NCc3ccco3)cc2c1 | -12.3
CC1CCN(c2c(NCC3CCC(C(=O)N4CCCC(C)C4)CC3)c(=O)c2=O)CC1 (stereo not drawn) | 2.75
O=C(CNC(=O)c1ccc(-c2ccccc2)cc1)Nc1ccc(S(=O)(=O)Nc2ncccn2)cc1 | 4.04
O=C(c1ccc(Br)cc1)N1CCN(S(=O)(=O)c2ccccc2)CC1 | -38.5
O=C(CCCOc1ccc(Cl)cc1Cl)N/N=C/c1cccc([N+](=O)[O-])c1 | 9.56
Cc1nc(NC(=O)CSc2cc(C)c3ccccc3n2)c(Cl)cc1Cl | 5.23
Cc1nn(-c2ccccc2)c(C)c1CN(C)C(=O)c1ccc(S(=O)(=O)NCc2ccco2)cc1 | -21.2
CCn1c(C(C)NC(=O)Cc2ccccc2)nc2ccccc21 (stereo not drawn) | -2.26
O=C(Cc1ncc(C(F)(F)F)cc1Cl)N1CCN(c2ccccn2)CC1 | -17.2
O=C(OCC(=O)N1CCCc2ccccc21)c1ccccc1NCCO | -15.9
CCOc1ccc(C(=O)C(C)OC(=O)Cn2c(C)csc2=O)cc1 (stereo not drawn) | -60.1
Nc1ccccc1C(=O)NCCCN1CCOCC1 | 15.6
CC(C)CCCN1C(N(C)C)=NC[C@@H]1Cc1ccccc1 | -24.9
Cc1cccc(C)c1OCCNC(=O)OCc1ccccc1 | -6.74
CC(=NCCCn1ccnc1)C1=C(O)c2ccccc2C1=O | -68
COc1ccc2c(C)cc(N3CCOCC3)nc2c1 | -7.7
N#C/C=C(/N)N1CCN(c2ccc(Cl)c(Cl)c2)CC1 | -73.9
COc1ccnc(CN(C)C(=O)C2CCC(=O)N(Cc3cccc(C(F)(F)F)c3)C2)c1 (stereo not drawn) | -18.6

SMILES | hERG current change (%, negative = inhibition) at 10uM [%]
CCn1c(=O)[nH]c(=O)c2c(N)c(C(=O)c3cc(F)ccc3F)sc21 | -57.4
O=[N+]([O-])c1cc([As](=O)(O)O)ccc1O | 19.8
CCOc1ccc(C(=O)CCC(=O)Nc2cc(C)ccn2)cc1 | 11.8
CCOC(=O)OC(C)OC1=C(C(=O)Nc2ccccn2)N(C)S(=O)(=O)c2ccccc21 (stereo not drawn) | 16.1
COCc1ccc(C(=O)N(C)C2CCCN(Cc3ccccc3F)C2)o1 (stereo not drawn) | 0.722
COc1ccc(-n2ccnc2CN2CCCC(CO)(Cc3cccc(OC)c3)C2)cc1 (stereo not drawn) | -24.2
Cc1ccccc1CCN1CCCC(CN(C)CC(C)(C)C)C1 (stereo not drawn) | 8.88
CCC(C)CN1CCC(CO)(Cc2ccccc2Cl)CC1 (stereo not drawn) | -30
O=C(CCC1CCN(Cc2ccccc2O)CC1)NC1CC1 | -23.7
Cc1ccc(C(=O)N/C(=C/c2ccc(Cl)cc2)C(=O)N2CCOCC2)cc1 | -32.6
COc1ccc(OC)c(N(CC(=O)NC2CC3CCC2C3)S(=O)(=O)c2ccccc2)c1 (stereo not drawn) | -59.7
Cc1ccc(N2OC3C(=O)NC(=O)C3C2c2ccco2)cc1 (stereo not drawn) | 7.89
Cc1ccccc1NC(=O)NCCCN1CCN(c2ccccc2)CC1 | -50.7
CCOC(=O)C1CCCN(c2nc3ccccc3nc2NS(=O)(=O)c2ccc(C)cc2)C1 (stereo not drawn) | -44.8
COc1ccc(Cl)cc1NC(=O)CCS(=O)(=O)c1ccc(Br)cc1 | 3.8
CC1CCCC(C)N1CCCNC(=O)Cn1c(=O)c2cccn2c2cccnc21 (stereo not drawn) | 2.77
CCOC(=O)c1ccc2c(c1)n(Cc1ccccc1)c(C)[n+]2CC.[O-][Cl+3]([O-])([O-])[O-] | -7.56
CC(C)(C)C(=O)N1CCN(c2nc3ccc(Br)cc3s2)CC1 | -8.45
COCCn1cc(C(=O)c2cc(Br)ccc2O)cc(C#N)c1=O | 2.45
O=C(NCCc1ccccc1)C1CCC(=O)N(Cc2ccc(Cl)cc2)C1 (stereo not drawn) | -20.5
Cn1c(=O)c2c(nc(SCc3ccc(F)cc3)n2C)n(C)c1=O | 1.9

SMILES | hERG current change (%, negative = inhibition) at 10uM [%]
CCOc1ccccc1NC(=O)COc1ccc(S(=O)(=O)N2CCCC2)cc1 | -4.32
C=CCSc1nc2ccsc2c(=O)n1-c1cccnc1 | -8.97
O=C(CCC(=O)N1CCOc2ccccc21)NC1CCCCCC1 | -20.8
COc1ccc2nc(N3CCCC3)[nH]c2c1.Cl | -15.7
O=C(NCCCN1CCCC1)c1ccc2c(Cl)c3c(nc2c1)CCCC3 | -50.1
COc1ccc(-n2c(Cc3ccccc3)nnc2SCC(=O)N2CCCc3ccccc32)cc1 | -53.9
CCN1CCN(C(c2cccs2)C(C)NC(=O)C(C)C)CC1 (stereo not drawn) | 9.03
COc1ccc(CCC(=O)NNC(=O)c2ccc(F)cc2)cc1 | 6.02
Cc1cccc(CSc2ccc3nnc(-c4cccs4)n3n2)c1 | 17.9
Cc1ccc(CN2CCN(c3cccc4[nH]ccc34)CC2)cc1 | -60.4
Cc1cccc(-c2nc3c(c(SCC(=O)N(C)C)n2)CCCC3)c1 | -21.5
COC(=O)Nc1nc(-c2ccc(F)cc2)c(C)s1 | 14.5
COCCNC(=S)N(CCc1c(C)[nH]c2ccc(F)cc12)Cc1cccnc1 | -21.5
COc1ccccc1-n1c(SCC(=O)NC2CC2)nc2ccccc2c1=O | -23.1
Cc1cccn2c(=O)c3cc(C(=O)NCCN4CCOCC4)c(=N)n(CCN4CCOCC4)c3nc12 | 18.5
CCn1cc(C(=O)NCCCN2CCC(C)CC2)c(=O)c2cc(S(=O)(=O)N(C)C3CCCCC3)ccc21 | -80
Cc1cccc(N2C(=O)c3cccc(Oc4ccc(Cl)cc4)c3C2=O)c1 | 4.76
CCN(CCCC(=O)c1ccc(F)cc1)CCc1ccccc1.Cl | -84.5
NC(=O)C1CCN(C(=O)c2ccc3c(=O)n(Cc4ccco4)c(SCC(=O)c4ccccc4)nc3c2)CC1 | 6.75
Cc1cc2oc(C(=O)Nc3c(C)n(C)n(-c4ccccc4)c3=O)c(C)c2cc1C | -24
CCCC(=O)Nc1ccc2oc(-c3ccncc3)nc2c1 | 5.92

SMILES | hERG current change (%, negative = inhibition) at 10uM [%]
CC(NC(=O)c1cc2ccccc2o1)c1cccs1 (stereo not drawn) | -15.6
COc1ccc(C(=S)N2CCCC2)cc1C | 4.72
COc1cccc(-c2cc(C(F)(F)F)n3nc(C(=O)N4CCCCC4c4cccnc4)cc3n2)c1 (stereo not drawn) | -23.1
COc1ccc(N(CC(=O)Nc2cc(Cl)ccc2C)S(=O)(=O)c2c(C)noc2C)cc1 | 16.7
CN(C)C(CNS(=O)(=O)c1ccc(Cl)cc1)c1cccnc1 (stereo not drawn) | 18.2
O.O=C(NCc1nc2ccccc2[nH]1)c1ccc(Cl)c(S(=O)(=O)N2CCCC2)c1 | -14.3
COc1cc(NC(=O)COc2ccc(-n3ccnc3)cc2)cc(OC)c1 | -51.3
COc1cc(CNCc2ccc(SC)cc2)cc(OC)c1 | -14.9
C/C(=N\NC(=O)CN1CCN(S(=O)(=O)c2ccc(C)cc2)CC1)c1ccc(O)cc1 | -6.97
CCN(C(=O)C1CCN(c2nc(-c3ccc(OC)cc3)no2)CC1)c1ccccc1 | -24.7
NCCNc1ccc([N+](=O)[O-])c2cccnc12 | 1.29
O=C(NCc1ccc2c(c1)OCO2)C1CC(c2ccc(Cl)c(Cl)c2)=NO1 (stereo not drawn) | 15
CCOc1ccc(C(=O)NC(C(=O)NCCc2ccc(S(N)(=O)=O)cc2)C(C)C)cc1 (stereo not drawn) | 13.4
Cn1nc(OCCOc2ccccc2)ccc1=O | -4.45
COc1ccc(C2c3[nH]c4ccccc4c3C[C@H]3C(=O)N(c4ccccc4C(=O)N4CCC[C@H]4C(=O)O)C(=O)N23)cc1 (stereo partly drawn) | 3.11
Cc1cc(C)c(NC(=O)CN(C)CC(=O)N(C)CC(=O)Nc2c(Cl)cccc2Cl)c(C)c1 | 9.65
COCCNc1ccnc2c(Cl)cccc12 | -81.9
CC(C)(C)c1csc(NC(=O)c2c(F)c(F)c(F)c(F)c2F)n1 | -63.9
O=C(NCC(c1ccco1)N1CCCC1)c1ccc(Cl)cc1 (stereo not drawn) | -22.8
Cc1sc2nc(C(C)C)nc(SCC(=O)NCc3ccco3)c2c1C | 2.82
COc1ccccc1CN(C)C(=O)c1cccc(S(=O)(=O)N2CCc3ccccc3C2)c1 | -4.08
